SMILES strings stand for the structures.

The target in the first assay is T1, Aspartate--tRNA(Asp/Asn) ligase (Mycobacterium tuberculosis (strain ATCC 25618 / H37Rv)) (UniProt P9WFW3). Also: in the data most compounds retested in dose-response had high values.
T1 sequence (whole entry): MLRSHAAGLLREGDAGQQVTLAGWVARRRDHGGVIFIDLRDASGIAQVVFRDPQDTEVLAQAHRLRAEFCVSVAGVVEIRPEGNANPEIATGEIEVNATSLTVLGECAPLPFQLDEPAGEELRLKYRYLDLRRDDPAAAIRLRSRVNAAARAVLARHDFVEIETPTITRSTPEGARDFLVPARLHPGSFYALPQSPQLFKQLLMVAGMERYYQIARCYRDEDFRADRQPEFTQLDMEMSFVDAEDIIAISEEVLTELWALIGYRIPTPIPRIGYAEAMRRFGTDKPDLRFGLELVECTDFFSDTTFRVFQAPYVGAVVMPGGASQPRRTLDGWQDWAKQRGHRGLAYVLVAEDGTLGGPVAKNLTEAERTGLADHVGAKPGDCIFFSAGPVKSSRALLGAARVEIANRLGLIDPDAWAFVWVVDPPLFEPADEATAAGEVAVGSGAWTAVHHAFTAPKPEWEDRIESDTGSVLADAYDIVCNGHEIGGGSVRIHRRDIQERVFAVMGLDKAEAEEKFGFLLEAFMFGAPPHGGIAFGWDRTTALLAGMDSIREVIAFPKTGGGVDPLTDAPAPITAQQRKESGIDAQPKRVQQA
Nature of the assay: Assay for Asp RNA synthetase-1 from Mycobacterium tuberculosis. It counts as functional. More on the design: scale not given: direction of the effect not stated beside the values. To be noted: 30 µM.
Turning to `CS(=O)(=O)c1ccccc1C(=O)NCCCN1CCc2ccccc2C1`, the Percent Effect is -6.45%.

As to `O=C(Nc1ccccc1)C1CN(CC2CC2)CC12CCOCC2` (centres undefined), the Percent Effect was determined as 0.903%.

Take `COCCN1C(=O)CC(N2CCN(c3ccc(OC)cc3)CC2)C1=O` (centres undefined): the Percent Effect was -5.68%.

For the compound `C[C@H](O)CNC(=O)c1cnc(-c2ccccc2)nc1O`, the Percent Effect was 2.44%.

Consider `c1cnn(Cc2nnc3n2CCCN(CC2CCOCC2)C3)c1`, for which the Percent Effect was determined as 2.52%.

As for `CNc1oc(-c2ccc(OC)c(S(=O)(=O)N3CCCCC3)c2)nc1C#N`, the Percent Effect is -1.39%.

Turning to `Cc1cc(CN(C)Cc2cc3c(cc2OC(F)F)OCO3)on1`, the Percent Effect was 4.16%.

On to `COCC1CN(C(=O)c2ccnnc2)Cc2c1cnn2C` (centres undefined), for which the Percent Effect was 0.28%.

In the case of `Cn1nc2c(cc1=O)CN(Cc1nc(C(C)(C)C)no1)CC2`, the Percent Effect amounted to 50.6%.

With `COC(=O)C1CCN(C(=O)c2ccc(C)c(NS(C)(=O)=O)c2)CC1`, the Percent Effect is -1.09%.

Turning to `CNS(=O)(=O)c1cccc(C(C)NCc2nccn2C(C)C)c1` (centres undefined), the Percent Effect is -2.07%.

Take `Cn1cc(N2CCC3(CCN(Cc4nccs4)C3)C2=O)cn1` (centres undefined): the Percent Effect was -0.749%.

For `CNc1cc2c(nn1)CCN(C(=O)c1ccoc1)C2`, the Percent Effect amounted to 0.663%.

Turning to `COc1ccc(Br)c(C(=O)N2CCC(c3n[nH]c(C4CC4)n3)CC2)c1`, the Percent Effect came out at 0.422%.

On to `COc1cccc(CCC2CCCN(C(=O)C3=NN(C)C(=O)CC3)C2)c1` (centres undefined), for which the Percent Effect was determined as 1.75%.

Consider `CN(C)[C@H]1CCCCN(C(=O)CCc2csc(N)n2)C1`, for which the Percent Effect is -1.18%.

Take `CC(C)(C)c1n[nH]c(C2CN(C(=O)CCC3CC3)CCO2)n1` (centres undefined): the Percent Effect was -3.75%.

For the compound `CN(C)C(=O)CN1C(=O)CCC12CCN(Cc1cccn1C)CC2`, the Percent Effect was 4.89%.

Regarding `Cc1nc(C)n(CC2CCCCN2CC(=O)N(C)Cc2ccco2)n1` (centres undefined), the Percent Effect is 1.76%.

Regarding `CC(C)C1CN(c2ncccn2)CCC(=O)N1Cc1ccc(F)cc1` (centres undefined), the Percent Effect is 3.51%.

In the case of `Cc1cc(-c2nn(C)c(Cl)c2CN2CCOCC(O)C2)no1` (centres undefined), the Percent Effect was -2.42%.

Another assay has as its target Shiga toxin 2 (Escherichia coli O157:H7) (UniProt P09385+P09386). Briefly: E. coli 0.157:H7 Shiga Toxin SOP - stx2 screening assay. It counts as functional. More on the design: scale not given: direction of the effect not stated beside the values. To be noted: 30 µM.
On to `COc1cc(C2CC(=O)Oc3cc(C)[nH]c(=O)c32)ccc1OC(F)F` (centres undefined), for which the Percent Effect is -43.6%.

For `COCc1cccc(NC(C)C(=O)N(C)Cc2cccc(F)c2)c1` (centres undefined), the Percent Effect was -8.46%.

As for `COCC(c1cccc(C(F)(F)F)c1)N(C)C(=O)c1ccncc1` (centres undefined), the Percent Effect was -15.3%.

For the compound `CC(C(=O)N1CCCC1)N1CCC(c2nccn2CC2CCC2)CC1` (centres undefined), the Percent Effect was -1.48%.

For `Cc1cc(NC(=O)NCC(C)O)n(C)n1` (centres undefined), the Percent Effect was -5.14%.

For the compound `Cc1ncc(S(C)(=O)=O)c(C2CCCNC2)n1` (centres undefined), the Percent Effect is -2.77%.

As for `Cn1cnnc1CNC(=O)Nc1cc(C(F)(F)F)c[nH]c1=O`, the Percent Effect worked out at 27.2%.

`Cc1ccc(Cl)cc1C(=O)N1CCC2(CC1)c1ccccc1[C@@H](N)[C@@H]2O`: the Percent Effect is -5.92%.

As to `COCCN1C(=O)[C@]2(CC[C@@H]3CN(C(=O)NC4CCCC4)C[C@@H]32)N=C1C`, the Percent Effect is -4.86%.

Regarding `O=C1OC2(CCNCC2)CN1CC(=O)N1CCCC1c1ccco1` (centres undefined), the Percent Effect was -9.63%.

Take `CC(C(=O)NCc1ccc(N2CCNC(=O)C2)cc1)n1cncn1` (centres undefined): the Percent Effect was -118%.

Take `Cc1cn2c(n1)CCC(NC(=O)c1ccc(CS(C)(=O)=O)o1)C2` (centres undefined): the Percent Effect is 10.6%.

For `COCC(=O)N1CCC(c2nccnc2Oc2cccnc2C)CC1`, the Percent Effect was 6.27%.

Consider `CNC(=O)CCc1cc(C)nc(C2CCCN2)n1` (centres undefined), for which the Percent Effect turned out to be 9.84%.

Consider `CN(C)C(=O)NC1COC2(CCN(C(=O)Nc3ccccc3)CC2)C1` (centres undefined), for which the Percent Effect is -15.4%.

Turning to `Cc1nc(N2CCCC2)ncc1-c1cc(O)nc(N2CCCC2)n1`, the Percent Effect was -0.674%.

As for `CCc1ccc(CN2CCCC(CO)(CCOC)C2)cc1` (centres undefined), the Percent Effect was -14%.

Regarding `N#Cc1ccc(OCCNc2cccc(C(=O)N3CCOCC3)c2)cc1`, the Percent Effect was -43.4%.

In the case of `CNC(=O)CCCNCc1c(C(C)C)nn(C)c1N(C)C`, the Percent Effect came out at 3.71%.

As for `CS(=O)(=O)c1ccccc1C(=O)NCCCN1CCc2ccccc2C1`, the Percent Effect is -24.7%.

As to `O=C(Nc1ccccc1)C1CN(CC2CC2)CC12CCOCC2` (centres undefined), the Percent Effect is -13.2%.

With `COCCN1C(=O)CC(N2CCN(c3ccc(OC)cc3)CC2)C1=O` (centres undefined), the Percent Effect was found to be 3.53%.

Consider `C[C@H](O)CNC(=O)c1cnc(-c2ccccc2)nc1O`, for which the Percent Effect is -10.8%.

Consider `c1cnn(Cc2nnc3n2CCCN(CC2CCOCC2)C3)c1`, for which the Percent Effect stood at 18.5%.

As for `CNc1oc(-c2ccc(OC)c(S(=O)(=O)N3CCCCC3)c2)nc1C#N`, the Percent Effect was -28.4%.

Consider `Cc1cc(CN(C)Cc2cc3c(cc2OC(F)F)OCO3)on1`, for which the Percent Effect was 19.4%.

For the compound `COCC1CN(C(=O)c2ccnnc2)Cc2c1cnn2C` (centres undefined), the Percent Effect was -14.3%.

Regarding `Cn1nc2c(cc1=O)CN(Cc1nc(C(C)(C)C)no1)CC2`, the Percent Effect was found to be 0.187%.

In the case of `COC(=O)C1CCN(C(=O)c2ccc(C)c(NS(C)(=O)=O)c2)CC1`, the Percent Effect is -2.45%.

For `CNS(=O)(=O)c1cccc(C(C)NCc2nccn2C(C)C)c1` (centres undefined), the Percent Effect was -29.6%.

Consider `Cn1cc(N2CCC3(CCN(Cc4nccs4)C3)C2=O)cn1` (centres undefined), for which the Percent Effect was -2.2%.

In the case of `CNc1cc2c(nn1)CCN(C(=O)c1ccoc1)C2`, the Percent Effect is 28.5%.

Take `COc1ccc(Br)c(C(=O)N2CCC(c3n[nH]c(C4CC4)n3)CC2)c1`: the Percent Effect was -39.5%.
